We go through nine compounds from the supplement of paper PMC7366291.

Structures can show the parent of a compound that is named as a salt. ± gives the standard deviation or the standard deviation of the averaged measurements.

Holding throughout (details): 25 µM; exposure: 24-48 hpf
In test [1] the test system is Danio rerio Tg(wt1b:EGFP) embryo, pronephros. Kind of test: glomerular separation, fold change vs DMSO control; higher = glomeruli further apart (abnormal). The method in brief: (§1)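 Dechorionated Tg(wt1b:EGFP) zebrafish embryos were incubated at 28.5°C from 24 to 48 hpf with 25 μM compound in HEPES-buffered E3 containing 0.5% DMSO and 0.003% PTU. Distances and angles between 16 manually set points on maximum projections of dorsal pronephros images were measured in Fiji, with values over 2 SD from the feature mean excluded. Each feature is a fold change relative to the mean of same-day DMSO-treated embryos.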

For test [2] the test system is unchanged. Description: glomerular width (mean of left and right), fold change vs DMSO control; higher = wider glomerulus. The method in brief:
as §1

Test [3] shares this test system. Description: fraction of imaged embryos annotated as normal kidney; higher = less nephrotoxic; extreme values may be limits of the assay. The method in brief:
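Embryos of the Tg(wt1b:EGFP) zebrafish line were dechorionated and held in 12-well plates with 25 μM compound in 0.5% DMSO and 5 mM HEPES-buffered E3 containing 0.003% PTU, from 24 to 48 hpf at 28.5°C. Larvae were then anaesthetised with tricaine, set dorsal side up in agarose-filled 96-well plates, and their pronephroi imaged by widefield fluorescence at 470 nm over 10 z-slices. Each value is the fraction of embryos per treatment placed in the normal-kidney category after manual annotation of maximum projections.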

Test [4] shares this test system. Kind of test: pronephric angle neck segment to proximal convoluted tubule (mean of left and right), fold change vs DMSO control; higher = larger pronephric angle. The method in brief:
as §1

Consider `CC(=O)N(CC(C)C(=O)O)c1c(I)cc(I)c(N)c1I` (stereo unspecified) [Iocetamic acid], for which, in test [1], the glomerular separation was 0.546 ± 0.25. Also, in test [2], the glomerular width is 0.974 ± 0.011. Moreover, the “fraction of imaged embryos annotated as normal kidney” value (“fraction of imaged embryos annotated” for short) in test [3] amounted to 0.917. Besides, the “pronephric angle neck segment” value in test [4] came out at 0.986 ± 0.024.

`Nc1ccc(C(=O)NCC(=O)O)cc1` [Aminohippuric acid] had a glomerular separation in test [1] of 0.88 ± 0.41. For the same compound, in test [2], the glomerular width was found to be 0.993 ± 0.03. For the same compound, the “fraction of imaged embryos annotated” value in test [3] was determined as 0.917. Also, the “pronephric angle neck segment” value in test [4] was determined as 0.991 ± 0.018.

Compound `CC(C)(C)NC[C@H](O)c1ccc(O)c(CO)c1` [Levalbuterol hydrochloride] registered a glomerular separation in test [1] of 0.811 ± 0.27. Besides, the glomerular width in test [2] amounted to 1.07 ± 0.031. The “fraction of imaged embryos annotated” value in test [3] is 0.917. Moreover, the “pronephric angle neck segment” value in test [4] is 0.998 ± 0.031.

Consider `Nc1nc2[nH]cc(CCc3ccc(C(=O)N[C@@H](CCC(=O)O)C(=O)O)cc3)c2c(=O)[nH]1` [Pemetrexed disodium], for which the glomerular separation in test [1] is 0.831 ± 0.39. This compound yielded a glomerular width in test [2] of 1.08 ± 0.041. For the same compound, in test [3], the “fraction of imaged embryos annotated” value came to 0.833. For the same compound, the “pronephric angle neck segment” value in test [4] was found to be 0.972 ± 0.057.

As for `COc1cc(OC)c(C(=O)CCCN2CCCC2)c(OC)c1` [Buflomedil hydrochloride], the glomerular separation in test [1] is 1.14 ± 0.33. The compound also gave a glomerular width in test [2] of 1.08 ± 0.06. In addition, the “fraction of imaged embryos annotated” value in test [3] turned out to be 0.917. Moreover, in test [4], the “pronephric angle neck segment” value stood at 1.01 ± 0.053.

In turn, `CN(CCOc1ccc(NS(C)(=O)=O)cc1)CCc1ccc(NS(C)(=O)=O)cc1` [Dofetilide] came in with a glomerular separation in test [1] of 1.35 ± 0.35. This compound registered a glomerular width in test [2] of 0.982 ± 0.025. Also, in test [3], the “fraction of imaged embryos annotated” value was 0.583. In addition, the “pronephric angle neck segment” value in test [4] is 1.01 ± 0.07.

Consider `CC1(C)[C@@H](OC(=O)CCC(=O)O)CC[C@]2(C)[C@H]3C(=O)C=C4[C@@H]5C[C@@](C)(C(=O)O)CC[C@]5(C)CC[C@@]4(C)[C@]3(C)CC[C@@H]12` [Carbenoxolone disodium salt], for which the glomerular separation in test [1] came out at 0.718 ± 0.41. Besides, in test [2], the glomerular width turned out to be 1.04 ± 0.031. Also, in test [3], the “fraction of imaged embryos annotated” value came out at 0.667. In addition, the “pronephric angle neck segment” value in test [4] stood at 0.9894 ± 0.0072.

The compound `COc1cc(N)c(Cl)cc1C(=O)NC1CCN(CCCOc2ccc(F)cc2)CC1OC` (stereo unspecified) [Cisapride] displayed a glomerular separation in test [1] of 1.09 ± 0.39. The compound also registered a glomerular width in test [2] of 1.066 ± 0.0076. The “fraction of imaged embryos annotated” value in test [3] was 0.583. Further, the “pronephric angle neck segment” value in test [4] turned out to be 0.992 ± 0.071.

Regarding `CC1CS(=O)(=O)CCN1/N=C/c1ccc([N+](=O)[O-])o1` (stereo unspecified) [Nifurtimox], in test [1], the glomerular separation was found to be 0.837 ± 0.36. This compound also returned a glomerular width in test [2] of 0.986 ± 0.038. For the same compound, the “fraction of imaged embryos annotated” value in test [3] amounted to 0.917. For the same compound, the “pronephric angle neck segment” value in test [4] was 0.938 ± 0.045.
